Laboratory results taken from the supplement of paper PMC4022240.
± gives the standard deviation.

Assays:
Assay in all cases: peptide microarray binding signal (635 nm), min-max normalized on array (fraction of array maximum); higher = stronger binding
Details in all cases: peptide region: H3 11-23
[1] = target: T1, HaloTag-ATRX ADD domain (163-292)
T1 chain: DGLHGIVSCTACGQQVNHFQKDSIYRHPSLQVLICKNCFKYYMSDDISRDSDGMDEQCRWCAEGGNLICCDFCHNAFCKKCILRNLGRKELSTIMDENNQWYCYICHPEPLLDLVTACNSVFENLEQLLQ
In short: (§1)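 For each library, binding signal was taken as the triplicate-spot mean intensity and then min-max scaled. Spots of histone 13-mer peptide–cellulose conjugates on nitrocellulose, printed in triplicate with a Cy3 tracer, were probed for 1 h at 4°C with either biotin-labelled HaloTag reader fusions (10 nM to 1 μM) and streptavidin-Alexa Fluor 647 or rabbit histone antibodies (1:10,000 to 1:2,000) and anti-rabbit Alexa 647. Readout at 635 nm came from an Axon GenePix 4000B.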

[2] = target: HaloTag-ING2 PHD (mouse Ing2 200-280)
In short: as §1

[3] = target: anti-H3K4me3 antibody ab8580
In short: as §1

[4] = target: anti-H3K9me3 antibody ab8898
In short: as §1

[5] = peptide modifications: H3K14me1 H3K18me1, binder concentration: 1:2,000 dilution
[6] = peptide modifications: H3K14me1 H3K18me1, binder concentration: 1:10,000 dilution
[7] = peptide modifications: H3K14me1 H3K18me2, binder concentration: 1:2,000 dilution
[8] = peptide modifications: H3K14me1 H3K18me2, binder concentration: 1:10,000 dilution
[9] = peptide modifications: H3K14me1 H3K18me3, binder concentration: 1:2,000 dilution
[10] = peptide modifications: H3K14me1 H3K18me3, binder concentration: 1:10,000 dilution
[11] = peptide modifications: H3K14me1 H3R17cit, binder concentration: 1:2,000 dilution
[12] = peptide modifications: H3K14me1 H3R17cit, binder concentration: 1:10,000 dilution
[13] = peptide modifications: H3K14me1 H3R17me1, binder concentration: 1:2,000 dilution
[14] = peptide modifications: H3K14me1 H3R17me1, binder concentration: 1:10,000 dilution
[15] = peptide modifications: H3K14me1 H3R17me2a, binder concentration: 1:2,000 dilution
[16] = peptide modifications: H3K14me1 H3R17me2a, binder concentration: 1:10,000 dilution
[17] = peptide modifications: H3K14me1 H3R17me2s, binder concentration: 1:2,000 dilution
[18] = peptide modifications: H3K14me1 H3R17me2s, binder concentration: 1:10,000 dilution
[19] = peptide modifications: H3K14me2, binder concentration: 1:2,000 dilution
[20] = peptide modifications: H3K14me2, binder concentration: 1:10,000 dilution
[21] = peptide modifications: H3K14me2 H3K18ac, binder concentration: 1:2,000 dilution
[22] = peptide modifications: H3K14me2 H3K18ac, binder concentration: 1:10,000 dilution
[23] = peptide modifications: H3K14me2 H3K18me1, binder concentration: 1:2,000 dilution
[24] = peptide modifications: H3K14me2 H3K18me1, binder concentration: 1:10,000 dilution

TGGKAPRKQLATK [H3 11-23 T G G Kme A P R Kme Q L A T K]
peptide microarray binding signal ([1]; peptide modifications: H3K14me1 H3K18me1, binder concentration: 50 nM): 0.00561 ± 0.00015 | peptide microarray binding signal ([1]; peptide modifications: H3K14me1 H3K18me1, binder concentration: 500 nM): 0.00886 ± 0.00086 | peptide microarray binding signal ([2]; peptide modifications: H3K14me1 H3K18me1, binder concentration: 10 nM): 0.0118 ± 0.0022 | peptide microarray binding signal ([2]; peptide modifications: H3K14me1 H3K18me1, binder concentration: 100 nM): 0.0213 ± 0.0055 | peptide microarray binding signal [3, 5]: 0.00619 ± 0.0022 | peptide microarray binding signal [3, 6]: 0.00611 ± 0.00051 | peptide microarray binding signal [4, 5]: 0.00311 ± 0.00053 | peptide microarray binding signal [4, 6]: 0.00213 ± 5.2e-05

TGGKAPRKQLATK [H3 11-23 T G G Kme A P R Kme2 Q L A T K]
peptide microarray binding signal ([1]; peptide modifications: H3K14me1 H3K18me2, binder concentration: 50 nM): 0.009 ± 0.00035 | peptide microarray binding signal ([1]; peptide modifications: H3K14me1 H3K18me2, binder concentration: 500 nM): 0.018 ± 0.00081 | peptide microarray binding signal ([2]; peptide modifications: H3K14me1 H3K18me2, binder concentration: 10 nM): 0.00913 ± 0.00044 | peptide microarray binding signal ([2]; peptide modifications: H3K14me1 H3K18me2, binder concentration: 100 nM): 0.0241 ± 0.008 | peptide microarray binding signal [3, 7]: 0.0068 ± 0.0002 | peptide microarray binding signal [3, 8]: 0.00588 ± 0.00018 | peptide microarray binding signal [4, 7]: 0.00371 ± 0.00042 | peptide microarray binding signal [4, 8]: 0.00271 ± 4.1e-05

TGGKAPRKQLATK [H3 11-23 T G G Kme A P R Kme3 Q L A T K]
peptide microarray binding signal ([1]; peptide modifications: H3K14me1 H3K18me3, binder concentration: 50 nM): 0.00705 ± 0.00051 | peptide microarray binding signal ([1]; peptide modifications: H3K14me1 H3K18me3, binder concentration: 500 nM): 0.0115 ± 0.00073 | peptide microarray binding signal ([2]; peptide modifications: H3K14me1 H3K18me3, binder concentration: 10 nM): 0.0113 ± 0.00048 | peptide microarray binding signal ([2]; peptide modifications: H3K14me1 H3K18me3, binder concentration: 100 nM): 0.0191 ± 0.00089 | peptide microarray binding signal [3, 9]: 0.389 ± 0.079 | peptide microarray binding signal [3, 10]: 0.473 ± 0.23 | peptide microarray binding signal [4, 9]: 0.0513 ± 0.004 | peptide microarray binding signal [4, 10]: 0.0139 ± 0.0023

TGGKAPRKQLATK [H3 11-23 T G G Kme A P Rcit K Q L A T K]
peptide microarray binding signal ([1]; peptide modifications: H3K14me1 H3R17cit, binder concentration: 50 nM): 0.00351 ± 0.00027 | peptide microarray binding signal ([1]; peptide modifications: H3K14me1 H3R17cit, binder concentration: 500 nM): 0.0134 ± 0.00059 | peptide microarray binding signal ([2]; peptide modifications: H3K14me1 H3R17cit, binder concentration: 10 nM): 0.0121 ± 0.0023 | peptide microarray binding signal ([2]; peptide modifications: H3K14me1 H3R17cit, binder concentration: 100 nM): 0.0268 ± 0.0021 | peptide microarray binding signal [3, 11]: 0.00151 ± 0.00025 | peptide microarray binding signal [3, 12]: 0.00223 ± 0.00013 | peptide microarray binding signal [4, 11]: 0.00267 ± 0.00024 | peptide microarray binding signal [4, 12]: 0.00271 ± 0.00023

TGGKAPRKQLATK [H3 11-23 T G G Kme A P Rme K Q L A T K]
peptide microarray binding signal ([1]; peptide modifications: H3K14me1 H3R17me1, binder concentration: 50 nM): 0.0069 ± 0.00032 | peptide microarray binding signal ([1]; peptide modifications: H3K14me1 H3R17me1, binder concentration: 500 nM): 0.0148 ± 0.001 | peptide microarray binding signal ([2]; peptide modifications: H3K14me1 H3R17me1, binder concentration: 10 nM): 0.00674 ± 0.00033 | peptide microarray binding signal ([2]; peptide modifications: H3K14me1 H3R17me1, binder concentration: 100 nM): 0.0121 ± 0.00053 | peptide microarray binding signal [3, 13]: 0.00587 ± 0.0018 | peptide microarray binding signal [3, 14]: 0.0114 ± 0.0068 | peptide microarray binding signal [4, 13]: 0.0084 ± 0.0022 | peptide microarray binding signal [4, 14]: 0.00427 ± 0.0008

TGGKAPRKQLATK [H3 11-23 T G G Kme A P Rme2a K Q L A T K]
peptide microarray binding signal ([1]; peptide modifications: H3K14me1 H3R17me2a, binder concentration: 50 nM): 0.00643 ± 0.00034 | peptide microarray binding signal ([1]; peptide modifications: H3K14me1 H3R17me2a, binder concentration: 500 nM): 0.0164 ± 0.0061 | peptide microarray binding signal ([2]; peptide modifications: H3K14me1 H3R17me2a, binder concentration: 10 nM): 0.00633 ± 0.00014 | peptide microarray binding signal ([2]; peptide modifications: H3K14me1 H3R17me2a, binder concentration: 100 nM): 0.0122 ± 0.0012 | peptide microarray binding signal [3, 15]: 0.00328 ± 0.0014 | peptide microarray binding signal [3, 16]: 0.00896 ± 0.0044 | peptide microarray binding signal [4, 15]: 0.00393 ± 0.00055 | peptide microarray binding signal [4, 16]: 0.00398 ± 0.00069

TGGKAPRKQLATK [H3 11-23 T G G Kme A P Rme2s K Q L A T K]
peptide microarray binding signal ([1]; peptide modifications: H3K14me1 H3R17me2s, binder concentration: 50 nM): 0.00793 ± 0.00067 | peptide microarray binding signal ([1]; peptide modifications: H3K14me1 H3R17me2s, binder concentration: 500 nM): 0.0311 ± 0.0068 | peptide microarray binding signal ([2]; peptide modifications: H3K14me1 H3R17me2s, binder concentration: 10 nM): 0.0249 ± 0.0026 | peptide microarray binding signal ([2]; peptide modifications: H3K14me1 H3R17me2s, binder concentration: 100 nM): 0.0474 ± 0.0059 | peptide microarray binding signal [3, 17]: 0.00508 ± 0.0026 | peptide microarray binding signal [3, 18]: 0.0135 ± 0.0052 | peptide microarray binding signal [4, 17]: 0.0103 ± 0.0018 | peptide microarray binding signal [4, 18]: 0.00709 ± 0.00074

TGGKAPRKQLATK [H3 11-23 T G G Kme2 A P R K Q L A T K]
peptide microarray binding signal ([1]; peptide modifications: H3K14me2, binder concentration: 50 nM): 0.00614 ± 7.5e-05 | peptide microarray binding signal ([1]; peptide modifications: H3K14me2, binder concentration: 500 nM): 0.0148 ± 0.0014 | peptide microarray binding signal ([2]; peptide modifications: H3K14me2, binder concentration: 10 nM): 0.00806 ± 0.00059 | peptide microarray binding signal ([2]; peptide modifications: H3K14me2, binder concentration: 100 nM): 0.00928 ± 0.002 | peptide microarray binding signal [3, 19]: 0.00381 ± 0.00026 | peptide microarray binding signal [3, 20]: 0.00331 ± 0.00013 | peptide microarray binding signal [4, 19]: 0.00619 ± 0.00091 | peptide microarray binding signal [4, 20]: 0.00548 ± 0.0005

TGGKAPRKQLATK [H3 11-23 T G G Kme2 A P R Kac Q L A T K]
peptide microarray binding signal ([1]; peptide modifications: H3K14me2 H3K18ac, binder concentration: 50 nM): 0.00868 ± 0.00034 | peptide microarray binding signal ([1]; peptide modifications: H3K14me2 H3K18ac, binder concentration: 500 nM): 0.0165 ± 0.0015 | peptide microarray binding signal ([2]; peptide modifications: H3K14me2 H3K18ac, binder concentration: 10 nM): 0.0173 ± 0.003 | peptide microarray binding signal ([2]; peptide modifications: H3K14me2 H3K18ac, binder concentration: 100 nM): 0.0242 ± 0.0017 | peptide microarray binding signal [3, 21]: 0.0129 ± 0.0016 | peptide microarray binding signal [3, 22]: 0.0111 ± 0.00098 | peptide microarray binding signal [4, 21]: 0.00806 ± 0.00086 | peptide microarray binding signal [4, 22]: 0.00496 ± 0.00013

TGGKAPRKQLATK [H3 11-23 T G G Kme2 A P R Kme Q L A T K]
peptide microarray binding signal ([1]; peptide modifications: H3K14me2 H3K18me1, binder concentration: 50 nM): 0.00752 ± 0.0013 | peptide microarray binding signal ([1]; peptide modifications: H3K14me2 H3K18me1, binder concentration: 500 nM): 0.0129 ± 0.00084 | peptide microarray binding signal ([2]; peptide modifications: H3K14me2 H3K18me1, binder concentration: 10 nM): 0.013 ± 0.0021 | peptide microarray binding signal ([2]; peptide modifications: H3K14me2 H3K18me1, binder concentration: 100 nM): 0.0405 ± 0.012 | peptide microarray binding signal [3, 23]: 0.0136 ± 0.0009 | peptide microarray binding signal [3, 24]: 0.00964 ± 0.0012 | peptide microarray binding signal [4, 23]: 0.00565 ± 0.00074 | peptide microarray binding signal [4, 24]: 0.0045 ± 0.00053
